Assay results taken from PubChem BioAssay (NCATS).
“And” between values parts separate entries of the source, which are not always exact repeats. Equal entries are not always repeated. Inconclusive results are not listed. The source made the active and inactive calls. Unless noted, calls come from the whole dose curve; as a rule, active = well fitted curve in the direction sought with a large enough effect; inconclusive = small, poorly fitted or top-dose-only effect, or another doubt; inactive = no such curve, though single readings can be large; an effect the other way counts as inactive or inconclusive.

Key:
[1] = Confirmation and Secondary Assay for Modulators of Hemoglobin Beta Chain Splicing at IVS2 654 locus (AID 910);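 note: HeLa cells stably carrying EGFP split by mutant beta-globin IVS2-654 intron; per-well total GFP intensity by laser scanning cytometry after 2-day treatment; % of control where 0% means no effect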
In short: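 Readout: per-well total peak green fluorescence (488 nm ex, 500–520 nm em) from objects 5–250 µm, reflecting correct splicing of an EGFP-654 reporter. Compounds were applied for 2 days at 37 °C to overnight-plated HeLa EGFP-654 cells; controls were DMSO and 500 nM IVS2-654 PNA.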

[2] = Confirmation and Secondary Assay for Modulators of Hemoglobin Beta Chain Splicing at IVS2 705 locus (AID 930);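 note: HeLa cells stably expressing the EGFP-705 splicing reporter; GFP fluorescence per well restored by corrected splicing of the IVS2-705 intron in EGFP; % of control where 0% means no effect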
In short: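 First, HeLa EGFP-705 cells are seeded at 500/well in Optimem with 2% FCS and left overnight. Next, compound or DMSO is added for 2 days. Finally wells are laser-scanned and total peak GFP intensity scored.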

[3] = qHTS Assay for Lipid Storage Modulators (AID 1519; calls by dose curve); conditions: Drosophila S3 cells, BODIPY lipid droplet/cell ratio, laser cytometry, cells loaded with oleic acid; for activity change, negative = inhibition: at 57.5 µM (top of the series)
In short: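 Cells seeded at 5,000 per well were treated with compounds over a concentration series and loaded with oleic acid (400 uM, as added). Lipid droplet fluorescence (488 nm excitation, 500-530 nm channel) was read by laser-scanning cytometry and normalized to 20 uM Triacsin C.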

[4] = target: Estrogen receptor (Homo sapiens) (UniProt P03372); assay: qHTS assay for small molecule agonists of estrogen receptor alpha signaling (AID 588514; calls by dose curve; note: potency is the fitted concentration of half-maximal effect; nearly all actives have a fitted effect of over 70% in size)
In short: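 ER-alpha-UAS-bla GripTite HEK 293 cells in medium with 2% charcoal/dextran-treated FBS were treated with compound titrations at 37 C for 18 hrs; beta-lactamase reporter read by CCF4 fluorescence after 2 hrs at RT.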

[5] = target: Glucocorticoid receptor (Homo sapiens) (UniProt P04150); assay: qHTS assay for small molecule agonists of glucocorticoid receptor signaling (AID 588532; active = well fitted curve in the direction sought with a large enough effect in the signal ratio, with a control signal flat; the % refers to the signal ratio;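 note: 100% = dexamethasone at 0.1 µM and 0% = DMSO only wells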); conditions: HeLa MMTV-bla, beta-lactamase ratio, agonist, 18 h; stronger effect = higher value; percent of dexamethasone control, DMSO zero
In short: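 Using MMTV-bla HeLa cells in medium with 1% stripped FBS and 25 mM HEPES, compounds were titrated and incubated overnight-length (18 h). Beta-lactamase cleavage of CCF4 was quantified by dual-emission fluorescence.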

[6] = target: Peroxisome proliferator-activated receptor delta (Homo sapiens) (UniProt Q03181); assay: qHTS assay for small molecule agonists of peroxisome proliferator-activated receptor delta signaling (AID 588534; calls by dose curve;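 note: 0% = DMSO basal wells and 100% = positive control agonist at 10 µM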)
In short: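 Cell-based beta-lactamase reporter assay run in agonist mode: cells seeded and incubated 5 hrs at 37 C, compounds added and incubated 18 hrs at 37 C. CCF4 dye fluorescence read after 2 hrs at RT; EC50 and efficacy from Hill fits.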

[7] = qHTS assay for small molecule antagonists of peroxisome proliferator-activated receptor delta signaling (AID 588535; active = well fitted inhibition curve with a large enough effect in the signal ratio, with a control signal flat, not every such curve was filed as active; the % refers to the signal ratio;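 for max response: cells co-treated with a PPAR-delta agonist as stimulator during compound exposure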); conditions: HEK293T PPARd-UAS-bla, beta-lactamase FRET ratio, 18 h; 460 nm channel
In short: (§1)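 Cell-based beta-lactamase assay in antagonist mode: 4000 HEK293T PPAR-delta-UAS-bla cells per well, 5 hr preincubation then 18 hr compound incubation at 37 C. IC50 obtained by Hill equation fitting.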

[8] = target: Peroxisome proliferator-activated receptor delta (Homo sapiens) (UniProt Q03181); assay: as above
In short: as §1

[9] = target: Peroxisome proliferator-activated receptor gamma (Homo sapiens) (UniProt P37231); assay: qHTS assay for small molecule agonists of peroxisome proliferator-activated receptor gamma signaling (AID 588536; active = well fitted curve in the direction sought with a large enough effect in the signal ratio, with a control signal flat, not every such curve was filed as active; the % refers to the signal ratio;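 note: 0% = DMSO basal wells and 100% = rosiglitazone at 2 µM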)
In short: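 GeneBLAzer PPAR-gamma-UAS-bla HEK293 cells in 1% charcoal/dextran-treated FBS medium were treated 16 h at 37 C with compounds. Beta-lactamase activity was read by CCF4 ratio (460/530 nm). Response was normalized to 2 uM rosiglitazone (100%) and DMSO, then Hill-fitted for EC50 and efficacy.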

[10] = target: Peroxisome proliferator-activated receptor gamma (Homo sapiens) (UniProt P37231); assay: qHTS assay for small molecule antagonists of peroxisome proliferator-activated receptor gamma signaling (AID 588537; active = well fitted inhibition curve with a large enough effect in the signal ratio, with a control signal flat, not every such curve was filed as active; the % refers to the signal ratio;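 note: reporter cells co-stimulated with 50 nM rosiglitazone agonist during compound treatment; % of control where 0% means no effect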)
In short: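 Inhibitors of agonist-stimulated UAS-bla reporter activity were sought in HEK293 cells; rosiglitazone (50 nM) defined full signal and DMSO baseline. Curves fitted to Hill model gave IC50 and efficacy.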

[11] = target: Vitamin D3 receptor (Homo sapiens) (UniProt P11473); assay: qHTS assay for small molecule antagonists of vitamin D receptor signaling (AID 588541; calls by dose curve;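 note: receptor activated by calcitriol during compound treatment; % is set by controls: 0 for no effect and ±100 for the full control effect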)
In short: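 Antagonist-mode beta-lactamase reporter assay: HEK293T VDR-UAS-bla cells were exposed to titrated compound alongside 1-alpha,25-dihydroxyvitamin D3 at 3 nM final for 16 h. Values were normalized to the 50 nM agonist control and DMSO basal, with IC50 and efficacy from Hill equation fits.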

[12] = target: Vitamin D3 receptor (Homo sapiens) (UniProt P11473); assay: qHTS assay for small molecule agonists of vitamin D receptor signaling (AID 588543; calls by dose curve;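 note: 0% = DMSO basal and 100% = reference agonist control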)
In short: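 VDR-UAS-bla HEK293T cells, 2000/well, 2% charcoal-stripped FBS; compound titration 16 h at 37 C; CCF4 beta-lactamase ratio read. Normalized to 50 nM 1-alpha,25-dihydroxyvitamin D3 (100%) and DMSO; Hill fit gives EC50, efficacy.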

[13] = qHTS assay for small molecule agonists of retinoid X receptor alpha signaling (AID 588544; calls by dose curve;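 for activation: 0% = DMSO basal wells and 100% = reference agonist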); conditions: HEK293T RXRa-UAS-bla, beta-lactamase reporter, 18 h; 530 nm emission
[14] = target: Retinoic acid receptor RXR-alpha (Homo sapiens) (UniProt P19793); assay: as above
[15] = target: Thyroid hormone receptor beta (Homo sapiens) (UniProt P10828); assay: qHTS assay for small molecule agonists of thyroid hormone receptor beta signaling (AID 588545; calls by dose curve;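 note: 0% = DMSO only and 100% = 10 nM T3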)
In short: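 Efficacy and EC50 values derive from Hill fits of qHTS titration data, normalized to 10 nM T3 and DMSO-only wells. HEK 293 reporter cells were stimulated for 18 hrs at 37 C, with beta-lactamase activity measured by CCF4 fluorescence.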

[16] = qHTS assay for small molecule antagonists of retinoid X receptor alpha signaling (AID 588546; active = well fitted inhibition curve with a large enough effect in the signal ratio, with a control signal flat, not every such curve was filed as active; the % refers to the signal ratio;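 note: cells stimulated with 9-cis-retinoic acid as agonist; % is set by controls: 0 for no effect and ±100 for the full control effect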); conditions: HEK293T RXRa-UAS-bla, beta-lactamase ratio, antagonist mode; measured here: W530 green channel, cytotoxicity proxy
In short: (§2)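 Beta-lactamase reporter inhibition, read as CCF4 fluorescence ratio (ex 405, em 460/530 nm) after 2 h at RT. HEK293T UAS-bla cells, 2500/well, were stimulated with 9-cis-RA at 500 or 100 nM final alongside test compound for 18 h at 37 C.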

[17] = target: Retinoic acid receptor RXR-alpha (Homo sapiens) (UniProt P19793); assay: as above; conditions: HEK293T RXRa-UAS-bla, beta-lactamase ratio, antagonist mode
In short: as §2

[18] = target: Thyroid hormone receptor beta (Homo sapiens) (UniProt P10828); assay: qHTS assay for small molecule antagonists of thyroid hormone receptor beta signaling (AID 588547; active = well fitted inhibition curve with a large enough effect in the signal ratio, with a control signal flat, not every such curve was filed as active; the % refers to the signal ratio;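 note: cells stimulated with 0.4 nM T3 agonist during compound exposure; % is set by controls: 0 for no effect and ±100 for the full control effect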); conditions: TR-UAS-bla HEK293, beta-lactamase ratio, antagonist mode, 18 h
In short: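 Inhibition of T3-driven (0.4nM final) beta-lactamase reporter activity was measured over 0.59 nM to 92 uM compound after 18 h at 37 C. The cells were GripTite HEK293 TR-UAS-bla in charcoal/dextran-stripped serum, with CCF4 ratio read-out and IC50 from Hill fits.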

[19] = qHTS assay for small molecule agonists of the antioxidant response element (ARE) signaling pathway (AID 651741; active = well fitted activation curve with a large enough effect in the signal ratio; the % refers to the signal ratio; note: % of control where 0% means no effect)
In short: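 Seeding 2,000 ARE-bla HepG2 cells per well preceded a 5 h incubation at 37 C/5% CO2 and a 16 h compound exposure at 37 C. Beta-lactamase reporter activity was then quantified by fluorescence after 2 h with LiveBLAzer B/G FRET substrate.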

[20] = qHTS assay for small molecule activators of the p53 signaling pathway (AID 651743; active = well fitted activation curve with a large enough effect in the signal ratio, not every such curve was filed as active; the % refers to the signal ratio; note: % of control where 0% means no effect); conditions: HCT-116 p53RE-bla, beta-lactamase FRET ratio, 16 h; activation: stronger effect = higher value
In short: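 Screen for p53 pathway agonists uses stably transfected p53RE-bla HCT-116 cells, 4,000 per well, treated 16 h at 37 C with compounds in DMSO.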

[21] = qHTS assay for small molecule activators of the nuclear factor-kappa B (NF-kB) signaling pathway (AID 651749; active = well fitted activation curve with a large enough effect in the signal ratio; the % refers to the signal ratio; note: % of control where 0% means no effect); conditions: NF-kB-bla ME-180 cells, beta-lactamase FRET ratio, 16 h; activation: stronger effect = higher value
In short: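 Stably transfected ME-180 line; NF-kB response element upstream of beta-lactamase. Treatment: compound or DMSO, 16 hr. Detection: fluorescent FRET substrate.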

[22] = qHTS assay for environmental chemicals that activate the Aryl hydrocarbon Receptor (AhR) signaling pathway (AID 651777); conditions: 1A2-DRE human hepatoma cells, luciferase, 24 h; activation: stronger effect = higher value; note: % of control where 0% means no effect; nearly all actives have a fitted effect of over 15% in size
In short: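 Quantitative HTS in stably transfected human liver-derived cells whose luciferase gene sits downstream of the CYP1A2 promoter and dioxin response element. After 24 hr exposure at 37 C, One-Glo luminescence was measured.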

[23] = target: Peroxisome proliferator-activated receptor alpha (Homo sapiens) (UniProt Q07869); assay: qHTS assay for small molecule agonists of the peroxisome proliferator-activated receptor alpha (PPARalpha) signaling pathway (AID 651778); conditions: PathHunter PPARalpha complementation, chemiluminescence, 6 h; stronger effect = higher value; note: % of control where 0% means no effect
In short: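 Chemiluminescence from complemented enzyme reported PPARalpha activation in cells after 6 hr of compound treatment at 37 C. The detection reagent was incubated for 60 min at room temperature, and compounds were scored as agonists.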

[24] = qHTS assay for small molecule agonists of the antioxidant response element (ARE) signaling pathway measured by Nrf2-dependant transcriptional activity (AID 720636; active = well fitted curve in the direction sought with a large enough effect in the repeat runs; an effect the other way counts as inactive or inconclusive; note: % of control where 0% means no effect)
In short: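 Quantitative HTS format in HepG2 cells stably expressing an ARE-luciferase reporter; 16 hr compound treatment at 37 C, luciferase signal detected with ONE-Glo.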

[25] = qHTS assay for small molecule agonists of the antioxidant response element (ARE) signaling pathway measured by Nrf2-dependant transcriptional activity - cell viability counter screen (AID 720653; active = well fitted curve in the direction sought with a large enough effect in the repeat runs; an effect the other way counts as inactive or inconclusive; note: % is set by controls: 0 for no effect and ±100 for the full control effect); conditions: ARE-bla HepG2 viability, CellTiter-Glo ATP luminescence, 16 h; stronger effect = lower value
In short: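 Cytotoxicity counter screen: intracellular ATP quantified by CellTiter-Glo luminescence in the same ARE-bla HepG2 plates, after 16 h compound exposure and a 2 h beta-lactamase substrate step.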

[26] = qHTS assay for cell viability of HEK293 cells (AID 743288); conditions: ATP luminescence (CellTiter-Glo), 18 h; max response: stronger effect = lower value; note: % is set by controls: 0 for no effect and ±100 for the full control effect; nearly all actives have a fitted effect of over 50% in size
In short: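 Parental HEK293 cells, 2,000 per well, preincubated at least 5 h at 37 C, then exposed to compounds in DMSO for 18 h at 37 C. Viability by CellTiter-Glo ATP luminescence after 30 min at room temperature.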

[27] = qHTS assay for cell viability of the p53RE-bla HCT-116 cell line (AID 743292); note: % is set by controls: 0 for no effect and ±100 for the full control effect; nearly all actives have a fitted effect of over 55% in size
In short: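 Viability of compound-treated p53RE-bla HCT-116 cells is taken from ATP-dependent luciferase luminescence. Treatment lasts 16 h at 37 C after a 5 h settling period; detection follows 30 min at room temperature.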

[28] = target: Ubiquitin carboxyl-terminal hydrolase 1 (Homo sapiens) (UniProt O94782); assay: Inhibitors of USP1/UAF1: Pilot qHTS (AID 504865);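 note: rhodamine fluorescence freed from ubiquitin-rhodamine substrate followed over time; top concentration of the series differs between compounds; % is set by controls: 0 for no effect and ±100 for the full control effect; nearly all actives have a fitted effect of over 35% in size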
In short: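 USP1/UAF1 complex at 1 nM preincubated 15 min at room temperature with compound, then Ub-Rho substrate added at 150 nM final. Fluorescence (480/540 nm) read kinetically in 50 mM HEPES pH 7.8, 0.5 mM EDTA, 1 mM TCEP, 0.1 mg/ml BSA, 0.01% Tween-20.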

[29] = measured here: cell count channel max response
[30] = measured here: lipid channel max response

Peroxisome proliferator-activated receptor delta (Homo sapiens), sequence (Q03181 whole entry, looked up): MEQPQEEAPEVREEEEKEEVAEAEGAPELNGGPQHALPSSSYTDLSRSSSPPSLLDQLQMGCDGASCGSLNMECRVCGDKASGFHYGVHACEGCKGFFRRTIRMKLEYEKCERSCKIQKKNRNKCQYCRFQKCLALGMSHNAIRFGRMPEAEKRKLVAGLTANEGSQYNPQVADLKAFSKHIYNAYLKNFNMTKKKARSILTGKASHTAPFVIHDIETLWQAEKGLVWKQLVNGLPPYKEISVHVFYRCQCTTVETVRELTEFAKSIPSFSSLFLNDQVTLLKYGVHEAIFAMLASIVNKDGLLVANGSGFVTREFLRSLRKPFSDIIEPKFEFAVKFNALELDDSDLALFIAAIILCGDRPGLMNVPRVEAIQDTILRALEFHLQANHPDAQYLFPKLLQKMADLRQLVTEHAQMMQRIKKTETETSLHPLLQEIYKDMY
Retinoic acid receptor RXR-alpha (Homo sapiens), sequence (P19793 whole entry, looked up): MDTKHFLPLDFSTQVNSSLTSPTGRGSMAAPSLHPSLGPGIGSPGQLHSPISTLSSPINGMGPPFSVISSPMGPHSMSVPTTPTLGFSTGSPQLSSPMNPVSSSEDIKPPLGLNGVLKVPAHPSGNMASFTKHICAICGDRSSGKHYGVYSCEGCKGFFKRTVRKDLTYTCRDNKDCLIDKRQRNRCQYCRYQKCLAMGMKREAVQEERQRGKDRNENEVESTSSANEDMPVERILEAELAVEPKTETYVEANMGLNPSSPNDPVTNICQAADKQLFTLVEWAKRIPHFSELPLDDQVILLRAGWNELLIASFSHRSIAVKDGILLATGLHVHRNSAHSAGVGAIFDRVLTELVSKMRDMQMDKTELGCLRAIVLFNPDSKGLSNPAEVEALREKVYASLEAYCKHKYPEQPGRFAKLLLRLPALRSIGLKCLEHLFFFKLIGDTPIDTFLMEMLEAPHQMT
Peroxisome proliferator-activated receptor gamma (Homo sapiens), sequence (P37231 whole entry, looked up): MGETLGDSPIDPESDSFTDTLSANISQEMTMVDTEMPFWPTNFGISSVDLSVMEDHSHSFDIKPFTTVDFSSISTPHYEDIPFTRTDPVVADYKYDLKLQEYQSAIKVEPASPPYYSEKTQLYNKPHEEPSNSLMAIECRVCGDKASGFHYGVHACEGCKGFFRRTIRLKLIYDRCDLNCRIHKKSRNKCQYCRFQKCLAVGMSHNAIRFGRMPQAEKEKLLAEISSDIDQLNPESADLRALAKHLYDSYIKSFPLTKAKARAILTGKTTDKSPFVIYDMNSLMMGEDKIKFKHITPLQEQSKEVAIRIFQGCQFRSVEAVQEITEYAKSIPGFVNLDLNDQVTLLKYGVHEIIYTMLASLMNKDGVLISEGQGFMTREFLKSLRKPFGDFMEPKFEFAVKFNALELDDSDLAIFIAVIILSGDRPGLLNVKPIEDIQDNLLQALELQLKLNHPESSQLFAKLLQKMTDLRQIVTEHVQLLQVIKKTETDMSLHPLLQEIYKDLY
Thyroid hormone receptor beta (Homo sapiens), sequence (P10828 whole entry, looked up): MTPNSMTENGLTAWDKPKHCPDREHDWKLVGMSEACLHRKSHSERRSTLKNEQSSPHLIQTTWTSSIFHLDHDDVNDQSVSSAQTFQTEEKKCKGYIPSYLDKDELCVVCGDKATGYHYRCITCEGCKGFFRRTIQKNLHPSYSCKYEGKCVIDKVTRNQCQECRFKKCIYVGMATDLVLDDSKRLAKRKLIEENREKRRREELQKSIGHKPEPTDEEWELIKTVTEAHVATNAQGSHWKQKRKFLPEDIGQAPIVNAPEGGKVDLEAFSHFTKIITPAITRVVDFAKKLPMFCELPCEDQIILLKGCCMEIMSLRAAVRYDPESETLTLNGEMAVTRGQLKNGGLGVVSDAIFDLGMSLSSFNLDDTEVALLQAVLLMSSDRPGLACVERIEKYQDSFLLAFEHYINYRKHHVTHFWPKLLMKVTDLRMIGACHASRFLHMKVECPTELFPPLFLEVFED
Vitamin D3 receptor (Homo sapiens), sequence (P11473 whole entry, looked up): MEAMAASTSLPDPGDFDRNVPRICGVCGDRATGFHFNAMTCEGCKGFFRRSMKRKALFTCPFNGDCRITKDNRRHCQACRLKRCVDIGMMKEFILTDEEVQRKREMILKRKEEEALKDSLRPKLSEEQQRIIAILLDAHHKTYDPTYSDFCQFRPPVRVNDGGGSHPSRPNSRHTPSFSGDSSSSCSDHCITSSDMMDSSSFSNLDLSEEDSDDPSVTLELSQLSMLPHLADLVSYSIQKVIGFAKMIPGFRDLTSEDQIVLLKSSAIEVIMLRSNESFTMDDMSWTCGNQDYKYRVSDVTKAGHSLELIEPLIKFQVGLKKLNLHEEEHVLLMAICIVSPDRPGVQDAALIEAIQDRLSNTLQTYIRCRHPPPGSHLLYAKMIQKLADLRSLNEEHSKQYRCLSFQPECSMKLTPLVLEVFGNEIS
Peroxisome proliferator-activated receptor alpha (Homo sapiens), sequence (Q07869 whole entry, looked up): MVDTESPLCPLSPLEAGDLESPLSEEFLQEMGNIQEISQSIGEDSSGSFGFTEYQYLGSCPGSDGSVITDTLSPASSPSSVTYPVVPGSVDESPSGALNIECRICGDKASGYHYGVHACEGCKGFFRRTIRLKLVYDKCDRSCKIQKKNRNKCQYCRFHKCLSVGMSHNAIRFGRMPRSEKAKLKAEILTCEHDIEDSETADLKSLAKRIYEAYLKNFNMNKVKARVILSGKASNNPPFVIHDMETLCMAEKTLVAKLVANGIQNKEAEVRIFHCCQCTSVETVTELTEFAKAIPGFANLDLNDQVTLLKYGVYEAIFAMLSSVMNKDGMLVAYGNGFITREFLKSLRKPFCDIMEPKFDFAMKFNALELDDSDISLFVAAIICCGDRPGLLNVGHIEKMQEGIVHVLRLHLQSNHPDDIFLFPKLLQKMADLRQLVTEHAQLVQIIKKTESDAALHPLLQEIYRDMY
Glucocorticoid receptor (Homo sapiens), sequence (P04150 whole entry, looked up): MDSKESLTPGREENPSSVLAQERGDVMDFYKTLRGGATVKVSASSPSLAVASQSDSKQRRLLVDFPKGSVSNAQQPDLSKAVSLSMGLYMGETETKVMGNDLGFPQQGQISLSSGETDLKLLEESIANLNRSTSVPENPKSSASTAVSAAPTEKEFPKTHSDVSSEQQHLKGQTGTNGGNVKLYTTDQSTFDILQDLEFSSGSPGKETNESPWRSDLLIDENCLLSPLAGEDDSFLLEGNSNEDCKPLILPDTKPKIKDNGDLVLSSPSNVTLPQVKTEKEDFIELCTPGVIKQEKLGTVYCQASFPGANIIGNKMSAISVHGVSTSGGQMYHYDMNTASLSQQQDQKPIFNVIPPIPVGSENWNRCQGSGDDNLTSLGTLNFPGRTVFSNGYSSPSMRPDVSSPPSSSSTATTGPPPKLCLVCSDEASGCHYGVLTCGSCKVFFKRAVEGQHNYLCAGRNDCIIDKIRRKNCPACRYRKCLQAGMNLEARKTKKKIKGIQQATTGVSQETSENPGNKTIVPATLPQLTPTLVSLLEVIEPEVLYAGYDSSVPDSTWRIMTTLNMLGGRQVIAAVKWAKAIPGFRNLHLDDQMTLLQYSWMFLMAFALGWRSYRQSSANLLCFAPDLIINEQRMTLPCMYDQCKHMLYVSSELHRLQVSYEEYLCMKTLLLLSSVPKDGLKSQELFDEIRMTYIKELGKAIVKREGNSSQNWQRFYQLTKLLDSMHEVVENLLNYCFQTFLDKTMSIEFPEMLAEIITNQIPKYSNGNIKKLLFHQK
Estrogen receptor (Homo sapiens), sequence (P03372 whole entry, looked up): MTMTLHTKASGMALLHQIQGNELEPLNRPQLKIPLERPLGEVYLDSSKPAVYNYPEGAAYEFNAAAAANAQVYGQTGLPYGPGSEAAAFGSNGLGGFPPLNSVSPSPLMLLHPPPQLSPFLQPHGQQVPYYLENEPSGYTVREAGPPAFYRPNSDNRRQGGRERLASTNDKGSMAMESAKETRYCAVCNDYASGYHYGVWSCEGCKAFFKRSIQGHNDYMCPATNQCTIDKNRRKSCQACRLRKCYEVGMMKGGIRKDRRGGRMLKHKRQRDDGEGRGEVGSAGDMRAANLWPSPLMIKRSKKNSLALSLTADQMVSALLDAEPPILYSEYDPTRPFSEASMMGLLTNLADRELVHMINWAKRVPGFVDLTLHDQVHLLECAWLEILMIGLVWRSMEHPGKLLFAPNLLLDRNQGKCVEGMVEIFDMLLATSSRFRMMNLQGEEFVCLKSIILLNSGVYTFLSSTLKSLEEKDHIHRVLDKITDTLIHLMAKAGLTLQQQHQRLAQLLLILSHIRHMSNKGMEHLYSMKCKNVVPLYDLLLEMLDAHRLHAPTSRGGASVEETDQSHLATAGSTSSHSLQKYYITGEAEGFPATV
Ubiquitin carboxyl-terminal hydrolase 1 (Homo sapiens), sequence (O94782 whole entry, looked up): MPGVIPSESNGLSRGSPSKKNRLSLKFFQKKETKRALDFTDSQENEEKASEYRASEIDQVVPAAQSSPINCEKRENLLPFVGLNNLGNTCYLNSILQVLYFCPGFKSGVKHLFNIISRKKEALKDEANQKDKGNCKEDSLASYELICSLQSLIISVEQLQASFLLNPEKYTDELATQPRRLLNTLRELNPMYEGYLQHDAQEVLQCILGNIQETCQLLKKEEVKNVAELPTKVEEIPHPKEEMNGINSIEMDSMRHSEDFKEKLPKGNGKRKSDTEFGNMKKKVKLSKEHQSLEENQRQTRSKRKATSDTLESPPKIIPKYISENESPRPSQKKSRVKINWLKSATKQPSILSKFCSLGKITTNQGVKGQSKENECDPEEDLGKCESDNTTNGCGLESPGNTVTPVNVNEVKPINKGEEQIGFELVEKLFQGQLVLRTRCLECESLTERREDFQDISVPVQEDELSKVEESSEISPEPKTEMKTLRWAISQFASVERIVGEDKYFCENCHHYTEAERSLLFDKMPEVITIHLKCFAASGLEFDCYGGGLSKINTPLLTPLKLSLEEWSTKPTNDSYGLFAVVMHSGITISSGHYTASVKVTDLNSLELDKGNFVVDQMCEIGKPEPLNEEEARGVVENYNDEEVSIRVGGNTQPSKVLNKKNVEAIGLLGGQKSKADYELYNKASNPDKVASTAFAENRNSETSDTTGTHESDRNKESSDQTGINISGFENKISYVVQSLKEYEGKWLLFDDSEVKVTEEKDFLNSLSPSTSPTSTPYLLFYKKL

CC(C)(C)C(=O)C(Oc1ccc(Cl)cc1)n1cncn1 (stereo not given)
16% and -16.7%: max response [13]
5.9%: max response [3, 29]
active: Potency [4] 39.8 µM
16.7%: max response [3, 30]
2.99% and 5.39%: max response [16]
inactive: Potency [1] | Potency [2] | activity change, negative = inhibition [3] 7.2% | activation [5] -3.08% and -1.34% | outcome [6] | Potency [8] | outcome [9] | Potency [10] | outcome [11] | outcome [12] | Potency [14] | outcome [15] | max response [17] 0.375% and -49.7% | activity change % (negative = inhibition) [18] -2.73% and -13.2% | Potency [19] | activation [20] -0.546% and 1.4% | activation [21] -2.3% and -1.59% | activation [22] 6% | max response [23] 1.14% and -0.0791% | outcome [24] | max response [25] 5.28% and -3.18% | max response [26] -10.8% and -21.2% | Potency [27]
-36.1% and 32.9%: max response [7]

O=C1CC2OCC=C3CN4CC[C@@]56c7ccccc7N1C5C2C3CC46 (stereo not given in full)
17.9%: max response [3, 29]
inactive: Potency [1] | Potency [2] | activity change, negative = inhibition [3] -0.509% | Potency [28]
21.5%: max response [3, 30]
